From PubChem BioAssay (NCI)
Compounds without any hit were thinned out: in the full panel of roughly 83,000, 20% have a hit.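 48-hour exposure, single concentration, 96-well plates; percent growth endpoint where 0 means no net growth. Active: below 10.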 The source made the active and inactive calls.

Key:
Assay in all cases: NCI-60 one-dose screen, 48 h (100 = growth as untreated, 0 = no growth, -100 = all killed)
NCI-H226 lung = details: 10 µM
HOP-62 NSCLC = details: 10 µM unless noted
HOP-92 NSCLC = details: 10 µM unless noted
NCI-H522 lung = details: 10 µM
A549/ATCC NSCLC = details: 10 µM unless noted
786-0 renal = details: 10 µM unless noted
COLO 205 colon = details: 10 µM unless noted
NCI-H460 lung = details: 10 µM unless noted
NCI-H322M lung = details: 10 µM unless noted

Measured: growth

O/N=C/c1cccs1
inactive: NCI-H226 lung 107% | HOP-62 NSCLC 94.3% | HOP-92 NSCLC 94% | NCI-H522 lung 106% | A549/ATCC NSCLC 98% | 786-0 renal 102% | COLO 205 colon 119%

Cn1c2c(cc(S(=O)(=O)c3ccccc3)c1=O)CCc1c-2cnn1-c1ccccc1Cl
inactive: NCI-H226 lung 117% | HOP-62 NSCLC 113% | NCI-H460 lung 106% | HOP-92 NSCLC 90.8% | A549/ATCC NSCLC 86.7% | 786-0 renal 102% | COLO 205 colon 113%

Cc1nn(-c2ccccc2)c2nc3nc4c(c(N)c3c(-c3ccc(Cl)cc3)c12)CCCC4
inactive: NCI-H226 lung 83.4% | HOP-62 NSCLC 106% | NCI-H460 lung 97.4% | HOP-92 NSCLC 84.4% | A549/ATCC NSCLC 94.4% | 786-0 renal 86.9% | COLO 205 colon 94.4%

CCCCCCCCCCCCSC1=CC(=O)C=CC1=O
inactive: NCI-H226 lung 91.5% | HOP-62 NSCLC 82.2% | NCI-H460 lung 105% | HOP-92 NSCLC 24.3% | A549/ATCC NSCLC 92.3% | 786-0 renal 98.7% | COLO 205 colon 107%
active: NCI-H522 lung -81.2%

COc1nc2c(cc1S(=O)(=O)c1ccccc1)CCc1c-2cnn1-c1ccccc1
inactive: NCI-H226 lung 87.2% | HOP-62 NSCLC 81.3% | NCI-H522 lung 47.9% | A549/ATCC NSCLC 57.7% | 786-0 renal 76.5% | COLO 205 colon 96.3%

CCN(C(=O)c1ccc2c3c(cccc13)C=C2)c1ccccc1
inactive: NCI-H226 lung 93.3% | HOP-62 NSCLC 99.8% | NCI-H460 lung 111% | HOP-92 NSCLC 86.5% | A549/ATCC NSCLC 80.2% | 786-0 renal 91.1% | COLO 205 colon 119%

CCCCC(CCCC)(S(=O)(=O)CC)S(=O)(=O)CC
inactive: NCI-H226 lung 95.2% | HOP-62 NSCLC 92.5% | NCI-H460 lung 104% | HOP-92 NSCLC 87.6% | NCI-H522 lung 87.3% | A549/ATCC NSCLC 94.3% | 786-0 renal 98.6% | COLO 205 colon 103%

COc1ccc(OC)c2ncccc12
inactive: NCI-H226 lung 95.8% | HOP-62 NSCLC 90.2% | NCI-H460 lung 108% | NCI-H522 lung 84% | A549/ATCC NSCLC 108% | 786-0 renal 102% | COLO 205 colon 106%

C(=C\c1ccccc1)/CN1CCN(C(c2ccccc2)c2ccccc2)CC1
inactive: NCI-H226 lung 86.3% | HOP-62 NSCLC 99.6% | NCI-H460 lung 96.5% | HOP-92 NSCLC 62.5% | NCI-H522 lung 93.5% | A549/ATCC NSCLC 88.7% | 786-0 renal 95.3% | COLO 205 colon 101%

O=C(Nc1ccc(Cl)c(Cl)c1)OCn1ncc2ccc([N+](=O)[O-])cc21
inactive: NCI-H226 lung 81.3% | HOP-62 NSCLC 71.6% | NCI-H460 lung 99.8% | HOP-92 NSCLC 62.6% | NCI-H522 lung 49.4% | A549/ATCC NSCLC 82.8% | 786-0 renal 83.3% | COLO 205 colon 93.2%

COc1ccc(-c2c3c(N)c4c(nc3nc3c2c(C)nn3-c2ccccc2)CCCCC4)cc1
inactive: NCI-H226 lung 99.4% | HOP-62 NSCLC 84.6% | NCI-H460 lung 82.8% | HOP-92 NSCLC 32.2% | NCI-H522 lung 50.2% | A549/ATCC NSCLC 81.3% | 786-0 renal 79.2% | COLO 205 colon 74.3%

O=C1CC2c3cc(-c4cc5ccccc5o4)ccc3CCN2C(=O)N1c1ccccc1 (stereo unspecified)
inactive: NCI-H226 lung 93.5% | HOP-62 NSCLC 82.9% | NCI-H460 lung 87.6% | HOP-92 NSCLC 47.2% | A549/ATCC NSCLC 80% | 786-0 renal 92.8% | COLO 205 colon 96.2%

CSc1nnc(-c2sc3nnc(-c4ccccc4)c(-c4ccccc4)c3c2O)o1
inactive: NCI-H226 lung 87.7% | HOP-62 NSCLC 71.1% | NCI-H460 lung 56.7% | NCI-H522 lung 96.6% | A549/ATCC NSCLC 80.5% | 786-0 renal 88.7% | COLO 205 colon 110%

O=C(N/N=C/c1ccc(F)cc1)c1[nH]c2ccc(I)cc2c1-c1ccccc1
active: NCI-H460 lung 1.78% | NCI-H522 lung 4.71% | COLO 205 colon -40.1%
inactive: NCI-H322M lung 34% | HOP-62 NSCLC 38% | HOP-92 NSCLC 22.5% | A549/ATCC NSCLC 32.4% | 786-0 renal 28.3%

Cc1nc2cc(Nc3nc(N4CCCCC4)nc(N4CCOCC4)n3)ccc2n1Cc1ccccc1
active: HOP-92 NSCLC -28.2% | A549/ATCC NSCLC -0.889%
inactive: NCI-H226 lung 28.4% | HOP-62 NSCLC 44.5% | NCI-H522 lung 37.9% | 786-0 renal 10.9% | COLO 205 colon 41%

Cc1ccc(S(=O)(=O)N2CCc3ccc(O)c4c3C2Cc2cc(Cl)ccc2-4)cc1 (stereo unspecified)
inactive: NCI-H322M lung 78.3% | HOP-62 NSCLC 69.2% | NCI-H460 lung 33.6% | HOP-92 NSCLC 62.8% | NCI-H522 lung 18.4% | A549/ATCC NSCLC 53.9% | 786-0 renal 88.2%

CC1(C)N=C(N)N=C(N)N1c1cccc(/C=C/C=C/c2cccc([N+](=O)[O-])c2)c1
inactive: NCI-H226 lung 76.9% | HOP-62 NSCLC 104% | NCI-H460 lung 21.3% | HOP-92 NSCLC 70.7% | NCI-H522 lung 27.6% | A549/ATCC NSCLC 28.2% | 786-0 renal 91.9% | COLO 205 colon 29.7%

O=C1/C(=C/c2ccc(Cl)cc2)CN(Cc2cn(CCCNc3ccnc4cc(Cl)ccc34)nn2)C/C1=C\c1ccc(Cl)cc1
active: NCI-H322M lung -28.9% | HOP-62 NSCLC -69.4% | NCI-H460 lung -67.6% | HOP-92 NSCLC -65.3% | NCI-H522 lung -92.8% | A549/ATCC NSCLC -62.9% | 786-0 renal -74.4% | COLO 205 colon -61.3%

COC1(OC)C2(Cl)C=C(c3ccccc3)C1(Cl)C(Cl)=C2Cl (stereo unspecified)
inactive: NCI-H226 lung 102% | HOP-62 NSCLC 93.9% | NCI-H460 lung 113% | HOP-92 NSCLC 77.7% | NCI-H522 lung 80.9% | A549/ATCC NSCLC 99.8% | 786-0 renal 103% | COLO 205 colon 108%

Cc1nn(-c2ccccc2)c2nc3nc4c(c(N)c3c(-c3ccc(Cl)cc3)c12)CCC4
inactive: NCI-H226 lung 94.1% | HOP-62 NSCLC 101% | NCI-H460 lung 72.7% | HOP-92 NSCLC 80.4% | NCI-H522 lung 102% | A549/ATCC NSCLC 84.8% | 786-0 renal 74% | COLO 205 colon 67%

COc1cccc(OC(=O)c2ccccc2)c1OC(=O)c1ccccc1
inactive: NCI-H226 lung 109% | HOP-62 NSCLC 61.7% | NCI-H460 lung 81.6% | HOP-92 NSCLC 40% | A549/ATCC NSCLC 78% | 786-0 renal 101% | COLO 205 colon 108%

CCCCCCCCCCCCCCNc1nc(CO)ncc1-c1ccc(C(F)(F)F)cc1
inactive: NCI-H226 lung 101% | HOP-62 NSCLC 92.9% | NCI-H460 lung 105% | A549/ATCC NSCLC 98.9% | 786-0 renal 97.3% | COLO 205 colon 108%

C=C(C)COC(=O)c1ccccc1C(=O)OCC1(C)CO1 (stereo unspecified)
inactive: NCI-H226 lung 102% | HOP-62 NSCLC 102% | NCI-H460 lung 108% | A549/ATCC NSCLC 94.8% | 786-0 renal 105% | COLO 205 colon 106%

COc1ccc(-c2[nH]ncc2Nc2cc(OC)c(OC)c(OC)c2)cc1
active: COLO 205 colon -11.9%
inactive: NCI-H322M lung 48.7% | HOP-62 NSCLC 51.7% | NCI-H460 lung 14.1% | HOP-92 NSCLC 65.8% | A549/ATCC NSCLC 61.2% | 786-0 renal 44.1%

CCC(C)[C@H]1O[C@]2(CC[C@@H]1C)C[C@@H]1C[C@@H](C/C=C(\C)[C@@H](OC3C[C@H](OC)C(O[C@H]4C[C@H](OC)[C@@H](O)[C@H](C)O4)[C@H](C)O3)[C@@H](C)/C=C/C=C3\CO[C@@H]4[C@H](O)C(C)=C[C@@H](C(=O)O1)[C@]34O)O2 (stereo partly specified)
active: HOP-92 NSCLC -6.11% | 786-0 renal -79.7% | COLO 205 colon -41.6%
inactive: NCI-H322M lung 52.7% | HOP-62 NSCLC 29.5% | NCI-H522 lung 17.2% | A549/ATCC NSCLC 21.3%

COc1ccc(/C=C2\CN(Cc3cn(CCCNc4ccnc5cc(Cl)ccc45)nn3)C/C(=C\c3ccc(OC)c(OC)c3)C2=O)cc1OC
active: HOP-62 NSCLC -1.63% | NCI-H460 lung -5.13% | A549/ATCC NSCLC 5.33% | 786-0 renal -1.83% | COLO 205 colon 1.93%
inactive: NCI-H322M lung 22.7% | HOP-92 NSCLC 25.5%

Cc1ccc(N(CSc2ccc(Cl)cc2)CSc2ccc(Cl)cc2)cc1
inactive: NCI-H322M lung 64.1% | NCI-H460 lung 14.3% | HOP-92 NSCLC 56.8% | NCI-H522 lung 39.3% | A549/ATCC NSCLC 28.5% | 786-0 renal 51.5% | COLO 205 colon 118%

CCOC(=O)C(CC(c1ccccc1)N1CCCCC1)[N+](=O)[O-] (stereo unspecified)
inactive: NCI-H322M lung 88.5% | HOP-62 NSCLC 86% | NCI-H460 lung 68% | HOP-92 NSCLC 78.4% | NCI-H522 lung 59.4% | A549/ATCC NSCLC 76.4% | 786-0 renal 93.3% | COLO 205 colon 108%

C=CC(=O)N1CC2(CC(n3nc(-c4ccc(Oc5ccccc5)cc4)c4c(N)ncnc43)C2)C1
inactive: NCI-H322M lung 31.1% | HOP-62 NSCLC 35.7% | NCI-H460 lung 40.5% | HOP-92 NSCLC 20% | A549/ATCC NSCLC 39.2% | 786-0 renal 35.5%

O=C(COc1cccc(/C=C2\COc3ccccc3C2=O)c1)c1ccccc1
active: NCI-H522 lung -41.9%
inactive: NCI-H322M lung 95.3% | HOP-62 NSCLC 98% | NCI-H460 lung 104% | HOP-92 NSCLC 91.5% | A549/ATCC NSCLC 89.2% | 786-0 renal 88.8% | COLO 205 colon 102%

COc1cc(C2C3=C(COC3=O)N(CCO)c3cc4c(cc32)OCO4)cc(OC)c1O (stereo unspecified)
inactive: NCI-H322M lung 52.5% | HOP-62 NSCLC 41.7% | NCI-H460 lung 16.1% | HOP-92 NSCLC 66% | A549/ATCC NSCLC 52.1% | 786-0 renal 20%
active: NCI-H522 lung -40.7% | COLO 205 colon 7.23%
